Data as given in ChEMBL document CHEMBL3988442, “University of Dundee, Small-Polar-MMV Screening Library” (2021).
For some assays here: Results with a measured potency or affinity are listed apart.

Legend:
Design in all cases: scale not given: direction of the effect not stated beside the values
[1] = target: Protein translocase subunit SecA (Escherichia coli (strain K12)) (UniProt P10408); experiment: Assay to Identify E. coli SecA ATPase Inhibitors; type: functional; conditions: 30 µM
[2] = target: T1, Ubiquitin-activating enzyme e1, putative (Leishmania donovani (strain BPK282A1)) (UniProt E9BSI1); experiment: Leishmania donovani Ubiquitin Activating Enzyme (LdE1); type: functional; conditions: 30 µM
T1 sequence (whole entry): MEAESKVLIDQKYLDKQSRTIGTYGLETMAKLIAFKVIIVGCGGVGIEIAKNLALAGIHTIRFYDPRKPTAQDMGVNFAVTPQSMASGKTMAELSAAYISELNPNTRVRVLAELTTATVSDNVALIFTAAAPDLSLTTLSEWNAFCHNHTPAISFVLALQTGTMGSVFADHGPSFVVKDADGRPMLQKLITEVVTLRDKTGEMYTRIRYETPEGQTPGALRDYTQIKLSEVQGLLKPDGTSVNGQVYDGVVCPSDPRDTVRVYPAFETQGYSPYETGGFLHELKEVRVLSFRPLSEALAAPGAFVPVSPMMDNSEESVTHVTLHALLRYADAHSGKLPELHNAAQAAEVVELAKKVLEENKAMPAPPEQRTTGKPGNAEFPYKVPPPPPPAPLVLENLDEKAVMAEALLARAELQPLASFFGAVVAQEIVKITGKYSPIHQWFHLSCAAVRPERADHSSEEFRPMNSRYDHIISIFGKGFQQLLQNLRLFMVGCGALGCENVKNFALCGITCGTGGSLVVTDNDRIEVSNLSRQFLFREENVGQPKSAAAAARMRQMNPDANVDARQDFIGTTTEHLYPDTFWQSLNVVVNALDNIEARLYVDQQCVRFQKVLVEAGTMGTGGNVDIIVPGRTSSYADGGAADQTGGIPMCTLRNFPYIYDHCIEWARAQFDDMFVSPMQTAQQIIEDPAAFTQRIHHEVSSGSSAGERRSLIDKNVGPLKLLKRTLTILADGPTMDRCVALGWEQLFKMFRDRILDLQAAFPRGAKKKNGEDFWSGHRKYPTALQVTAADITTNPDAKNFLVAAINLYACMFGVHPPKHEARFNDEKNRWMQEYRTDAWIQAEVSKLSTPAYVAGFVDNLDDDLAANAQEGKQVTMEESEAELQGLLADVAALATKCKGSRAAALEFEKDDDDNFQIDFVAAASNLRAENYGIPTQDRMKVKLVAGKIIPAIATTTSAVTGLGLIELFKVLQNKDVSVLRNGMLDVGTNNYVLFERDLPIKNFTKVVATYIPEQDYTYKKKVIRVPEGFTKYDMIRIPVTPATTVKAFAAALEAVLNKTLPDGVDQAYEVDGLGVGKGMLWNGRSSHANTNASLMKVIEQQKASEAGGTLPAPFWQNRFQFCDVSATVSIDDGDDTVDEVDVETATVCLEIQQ

[3] = target: Sialic acid-binding Ig-like lectin 9 (Homo sapiens) (UniProt Q9Y336); experiment: Hs-Siglec9 ALPHAscreen SOP 20170721; conditions: 10 µM
[4] = system: Trypanosoma cruzi; experiment: Trypanosoma cruzi phosphomannomutase and mannose-1-phosphate guanylyltransferase assay; type: functional; conditions: 10 µM
[5] = target: T2, Arginase-2, mitochondrial (Homo sapiens) (UniProt P78540); experiment: in vitro enzyme assay to detect the production of urea directly proportional to the activity of Arginase II; type: functional; conditions: 33.3 µM; also: in the data most compounds retested in dose-response had high values
T2 sequence (whole entry): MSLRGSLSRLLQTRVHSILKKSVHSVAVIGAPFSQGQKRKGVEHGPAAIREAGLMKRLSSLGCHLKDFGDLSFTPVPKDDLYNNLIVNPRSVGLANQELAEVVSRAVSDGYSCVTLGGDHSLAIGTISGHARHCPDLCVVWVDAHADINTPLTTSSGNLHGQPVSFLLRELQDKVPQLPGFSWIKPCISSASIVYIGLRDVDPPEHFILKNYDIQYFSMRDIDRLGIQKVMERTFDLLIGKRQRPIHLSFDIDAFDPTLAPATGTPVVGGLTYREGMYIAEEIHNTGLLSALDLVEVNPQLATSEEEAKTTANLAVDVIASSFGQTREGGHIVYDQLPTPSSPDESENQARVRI

[6] = target: T3, Proteasome subunit beta (Trypanosoma cruzi) (UniProt O96673); experiment: Trypanosoma cruzi proteasome chymotrypsin-like activity (TcProtChymo) assay.; also: in the data most compounds retested in dose-response had high values; type: functional; conditions: 9.37 µM
T3 sequence (whole entry): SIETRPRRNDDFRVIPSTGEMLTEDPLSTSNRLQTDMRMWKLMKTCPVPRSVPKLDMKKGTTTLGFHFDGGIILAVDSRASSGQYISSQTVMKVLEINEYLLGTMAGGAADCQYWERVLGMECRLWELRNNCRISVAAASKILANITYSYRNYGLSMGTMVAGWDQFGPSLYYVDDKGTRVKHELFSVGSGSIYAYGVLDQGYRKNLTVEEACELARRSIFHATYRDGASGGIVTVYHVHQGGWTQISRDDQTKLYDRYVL

[7] = species: Homo sapiens; experiment: To identify inhibition of the IFN signalling (Jak-Stat) pathway via expression of an eGFP reporter gene under the control of an IFN-stimulated response element (ISRE) containing MxA promoter.; type: functional; conditions: 30 µM
[8] = target: T4, Tyrosyl-tRNA synthetase, putative (Trypanosoma cruzi (strain CL Brener)) (UniProt Q4DSP6); experiment: Trypanosoma cruzi tyrosyl tRNA synthetase (TcYRS) _High Tyrosine SOP; type: functional; conditions: 30 µM; also: in the data most compounds retested in dose-response had high values
T4 sequence (whole entry): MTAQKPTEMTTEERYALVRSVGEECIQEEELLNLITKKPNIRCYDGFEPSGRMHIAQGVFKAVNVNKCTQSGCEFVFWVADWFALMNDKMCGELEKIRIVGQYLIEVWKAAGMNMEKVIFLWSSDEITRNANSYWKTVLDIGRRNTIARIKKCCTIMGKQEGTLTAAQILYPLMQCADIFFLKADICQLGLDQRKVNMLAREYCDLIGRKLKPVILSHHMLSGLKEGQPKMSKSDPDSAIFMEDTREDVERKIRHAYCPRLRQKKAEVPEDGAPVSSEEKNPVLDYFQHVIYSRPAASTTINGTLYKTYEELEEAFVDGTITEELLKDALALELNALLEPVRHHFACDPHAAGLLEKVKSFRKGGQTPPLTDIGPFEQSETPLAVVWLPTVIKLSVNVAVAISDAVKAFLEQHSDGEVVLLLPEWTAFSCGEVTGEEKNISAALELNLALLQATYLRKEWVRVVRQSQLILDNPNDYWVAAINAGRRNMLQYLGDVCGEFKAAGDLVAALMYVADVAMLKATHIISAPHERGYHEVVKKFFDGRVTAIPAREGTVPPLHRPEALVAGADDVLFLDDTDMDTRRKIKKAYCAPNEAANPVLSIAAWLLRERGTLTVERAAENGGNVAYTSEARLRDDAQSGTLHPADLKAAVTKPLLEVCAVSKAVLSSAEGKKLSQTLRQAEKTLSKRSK

[9] = target: T4, Tyrosyl-tRNA synthetase, putative (Trypanosoma cruzi (strain CL Brener)); experiment: Trypanosoma cruzi tyrosyl tRNA synthetase (TcYRS) SOP; type: functional; conditions: 30 µM
[10] = target: Chromo domain-containing protein 1 (Saccharomyces cerevisiae (strain ATCC 204508 / S288c) (Baker's yeast)) (UniProt P32657); experiment: ScCHD-1 Enzyme Inhibition Assay; type: functional; conditions: 30 µM; also: in the data most compounds retested in dose-response had high values
Chromo domain-containing protein 1 (Saccharomyces cerevisiae (strain ATCC 204508 / S288c) (Baker's yeast)), sequence (P32657 whole entry, the tested form may be a part): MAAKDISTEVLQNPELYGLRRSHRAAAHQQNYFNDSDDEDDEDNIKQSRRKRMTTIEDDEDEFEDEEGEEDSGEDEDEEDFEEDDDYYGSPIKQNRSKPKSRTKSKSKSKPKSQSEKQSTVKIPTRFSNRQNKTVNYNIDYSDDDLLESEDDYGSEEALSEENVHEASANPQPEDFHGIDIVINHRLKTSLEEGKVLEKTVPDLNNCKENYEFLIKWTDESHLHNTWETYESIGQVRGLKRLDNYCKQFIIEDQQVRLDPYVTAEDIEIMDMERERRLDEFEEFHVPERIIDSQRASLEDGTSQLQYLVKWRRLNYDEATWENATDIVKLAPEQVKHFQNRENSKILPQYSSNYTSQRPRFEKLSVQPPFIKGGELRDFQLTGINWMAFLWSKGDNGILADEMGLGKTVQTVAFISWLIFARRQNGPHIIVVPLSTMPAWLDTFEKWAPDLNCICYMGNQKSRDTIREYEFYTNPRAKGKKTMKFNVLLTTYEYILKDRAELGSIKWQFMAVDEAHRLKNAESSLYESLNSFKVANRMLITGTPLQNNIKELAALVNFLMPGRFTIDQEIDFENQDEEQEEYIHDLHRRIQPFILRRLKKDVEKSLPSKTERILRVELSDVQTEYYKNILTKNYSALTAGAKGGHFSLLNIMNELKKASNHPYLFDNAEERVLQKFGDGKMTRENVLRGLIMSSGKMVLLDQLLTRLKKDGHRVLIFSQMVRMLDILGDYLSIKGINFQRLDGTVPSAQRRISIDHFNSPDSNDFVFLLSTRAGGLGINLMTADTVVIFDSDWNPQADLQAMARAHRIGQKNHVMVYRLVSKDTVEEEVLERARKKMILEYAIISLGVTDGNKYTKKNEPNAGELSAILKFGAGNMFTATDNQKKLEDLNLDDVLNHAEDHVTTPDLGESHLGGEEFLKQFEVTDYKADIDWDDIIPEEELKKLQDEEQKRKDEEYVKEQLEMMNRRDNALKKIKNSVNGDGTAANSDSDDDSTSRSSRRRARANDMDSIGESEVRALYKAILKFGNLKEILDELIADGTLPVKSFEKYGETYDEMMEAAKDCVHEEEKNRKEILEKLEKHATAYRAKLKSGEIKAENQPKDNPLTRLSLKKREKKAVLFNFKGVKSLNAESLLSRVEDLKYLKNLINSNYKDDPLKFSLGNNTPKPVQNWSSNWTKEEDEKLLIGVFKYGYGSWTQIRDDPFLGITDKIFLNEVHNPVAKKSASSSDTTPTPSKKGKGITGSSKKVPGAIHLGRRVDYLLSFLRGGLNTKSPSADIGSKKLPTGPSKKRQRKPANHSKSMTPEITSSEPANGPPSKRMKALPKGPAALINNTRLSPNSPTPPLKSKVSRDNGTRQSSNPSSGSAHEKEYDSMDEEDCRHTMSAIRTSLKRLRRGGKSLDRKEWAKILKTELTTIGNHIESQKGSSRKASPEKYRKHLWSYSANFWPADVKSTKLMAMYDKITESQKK

Sialic acid-binding Ig-like lectin 9 (Homo sapiens), sequence (Q9Y336 whole entry): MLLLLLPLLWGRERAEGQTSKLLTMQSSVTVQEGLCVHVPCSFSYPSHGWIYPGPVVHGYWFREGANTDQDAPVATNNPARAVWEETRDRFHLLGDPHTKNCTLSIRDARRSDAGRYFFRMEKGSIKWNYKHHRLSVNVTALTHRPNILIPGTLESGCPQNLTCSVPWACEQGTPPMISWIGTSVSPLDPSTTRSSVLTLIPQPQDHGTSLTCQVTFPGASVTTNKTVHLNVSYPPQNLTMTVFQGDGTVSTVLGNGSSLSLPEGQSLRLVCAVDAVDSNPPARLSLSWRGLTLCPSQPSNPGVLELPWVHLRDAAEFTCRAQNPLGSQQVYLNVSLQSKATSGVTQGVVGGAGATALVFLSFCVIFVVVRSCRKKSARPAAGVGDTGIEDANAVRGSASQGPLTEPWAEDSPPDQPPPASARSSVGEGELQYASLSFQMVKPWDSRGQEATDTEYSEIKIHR
Protein translocase subunit SecA (Escherichia coli (strain K12)), sequence (P10408 whole entry): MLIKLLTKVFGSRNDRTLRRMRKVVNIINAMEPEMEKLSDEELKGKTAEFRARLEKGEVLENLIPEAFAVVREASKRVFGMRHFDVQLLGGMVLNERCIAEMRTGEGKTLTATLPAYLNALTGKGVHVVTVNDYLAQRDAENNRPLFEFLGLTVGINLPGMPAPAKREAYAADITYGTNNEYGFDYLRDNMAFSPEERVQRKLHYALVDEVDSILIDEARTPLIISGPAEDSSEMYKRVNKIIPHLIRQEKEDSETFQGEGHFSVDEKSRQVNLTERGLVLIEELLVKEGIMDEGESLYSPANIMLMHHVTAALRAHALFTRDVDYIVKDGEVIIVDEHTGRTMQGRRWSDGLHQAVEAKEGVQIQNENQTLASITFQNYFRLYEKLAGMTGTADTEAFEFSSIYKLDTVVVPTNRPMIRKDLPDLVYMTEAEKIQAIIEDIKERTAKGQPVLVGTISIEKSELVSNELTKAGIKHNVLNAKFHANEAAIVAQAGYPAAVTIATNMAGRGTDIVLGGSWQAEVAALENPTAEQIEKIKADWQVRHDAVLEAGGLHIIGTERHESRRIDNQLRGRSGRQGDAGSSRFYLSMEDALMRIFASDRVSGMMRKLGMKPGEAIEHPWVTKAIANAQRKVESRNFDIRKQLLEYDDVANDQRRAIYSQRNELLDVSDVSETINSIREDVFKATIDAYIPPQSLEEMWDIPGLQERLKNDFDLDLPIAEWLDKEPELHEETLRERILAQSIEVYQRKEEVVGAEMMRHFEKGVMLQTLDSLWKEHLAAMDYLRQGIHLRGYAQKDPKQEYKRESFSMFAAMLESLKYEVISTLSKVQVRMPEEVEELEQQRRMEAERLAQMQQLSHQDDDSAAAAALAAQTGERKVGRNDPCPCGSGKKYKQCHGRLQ

| Structure (SMILES) | Percent Effect [1] [%] | Percent Effect [2] [%] | Percent Effect [3] [%] | Percent Effect [4] [%] | Percent Effect [5] [%] | Percent Effect [6] [%] | Percent Effect [7] [%] | Percent Effect [8] [%] | Percent Effect [9] [%] | Percent Effect [10] [%] |
| --- | --- | --- | --- | --- | --- | --- | --- | --- | --- | --- |
| NC(=O)c1cc(NC(=O)NCCc2cc(F)cc(F)c2)ccc1F | -0.0438 | 10.4 | 8.44 | 0.56 | -2.66 | 5.26 | -4.36 | 5.88 | 23.5 | -11.6 |
| CN1CC(=O)N(c2ccsc2)CC12CCN(C(=O)c1ccccc1)C2 (stereo not given) | -4.65 | 11.7 | -6.87 | -3.99 | 3.64 | 12.6 | -10.9 | 5.79 | 7.69 | 1.01 |
| CCc1cc(C(=O)N2CCCC2c2nc(C)c(F)c(O)n2)on1 (stereo not given) | 1.86 | 17.3 | -9.03 | 0.197 | -3.54 | 16.1 | 26.2 | 3.17 | 10 | -19.6 |
| O=C(Cc1csc(-c2nnc[nH]2)n1)N1CCCC1Cn1cccn1 (stereo not given) | -1.04 | 8 | 5.84 | -0.402 | -3.1 | 8.74 | -1.78 | 2.63 | 5.13 | -9.48 |
| Cn1cnc2c1CCN(Cc1ccc(C(=O)N3CCCC3)cc1)C2 | -2.26 | 15.4 | -9.12 | 1.97 | 4.51 | 11 | 9.66 | 3.35 | 20.5 | -0.499 |
| COc1ccc(CN2CCN(C(C)=O)CC3(CC(=O)N(C)C3)C2)cc1 (stereo not given) | -0.72 | 14.3 | 1.28 | -0.375 | 2.28 | 6.44 | 4.32 | 12.6 | 20 | -6.64 |
| Cc1cccc(CN2CCC3(CCN(Cc4ccccn4)C3)C2=O)c1 (stereo not given) | -10.9 | 6.49 | 0.239 | -2.81 | 3.65 | 6.95 | 19 | -0.966 | 0 | -12.5 |
| CCn1cc(S(=O)(=O)N(C)Cc2c(Br)cnn2CC)c(C)n1 | 8.78 | 12 | -0.969 | -3.55 | 3.54 | 16.6 | 20.6 | 3.17 | 7.5 | -17.9 |
